# Most compounds without a hit are left out; they make up all but 3.1% or so of the library.
# INS-1E GSIS act – GLuc luminescence reporter in INS-1E cells, primary screen for activators of glucose-dependent secretion of insulin; INS-1E GLuc reporter insulin secretion, 2-3 h; activation, % at 16.6 µM; hit rate 0.61% among 370,000; AID 743287, 2014;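 active = lowest replicate activation of at least 40%, so every replicate reaches that level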;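 note: 0% = median of neutral control wells and 100% = median of IBMX positive control wells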
# PAX8 reporter – inhibitors of PAX8-driven TPO luciferase reporter, primary screen, RMG-I cells, single concentration; SteadyGlo, 24 h; inhibition, % at 12.6 µM; hit rate 1.2% among 360,000; AID 652154, 2013;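 active = mean replicate inhibition at least 60% with every replicate also reaching 60%; inconclusive = only one of the two criteria is met; inactive = mean below 60% and not all replicates reaching 60%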;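 note: luciferase light reporting Pax8 driven TPO promoter activity; plate controls were median of neutral control wells for no effect and mitoxantrone controls for full effect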
# HIV Env fusion – inhibitors of HIV-1 Env-driven cell-cell fusion, primary screen, HeLa-JRFL effector, CEM21 target cells, luciferase; inhibition, % at 12.3 µM; AID 651610, 2012; hit rate 1.1% among 360,000;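 active = mean replicate inhibition score of at least 50 and every replicate individually at or above 50; inconclusive = only one of the two criteria met; inactive = mean below 50 and not all replicates reaching 50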;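 note: 0% = plate neutral controls and 100% = maraviroc near 300 nM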
# C2C12 statin – suppressors of statin myotoxicity in C2C12 myotubes, primary screen, cell-based, single point, plate reader; rescue of ATP level, % at 7.49 µM; C2C12 myotubes + simvastatin, ATP luminescence, 48 h; scaled: DMSO 0, geranylgeraniol control 100; hit rate 0.78% among 330,000; AID 602340, 2012;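 active = mean ATP rescue above about 67%, or every replicate alone reaching that limit, limit read from the data, passing the limit was not always enough; inconclusive = no clear call, values can overlap the other calls; inactive = mean under the limit and some replicate under it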;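 note: myotubes were challenged with 10 µM simvastatin during compound exposure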
# miR-122 sensor – miR-122 Renilla sensor signal increase in Huh7, primary screen, miR-122 inhibitor project, cell-based, single point, plate reader | Huh7 miR-122 Renilla luciferase sensor, 48 h; neutral wells = 0, positive control = 100 | activation (reporter increase), % at 12.5 µM | hit rate 0.3% among 340,000 | AID 602342, 2012;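 active = mean replicate activation score at least 90 and every replicate individually at or above 90; inconclusive = only one of the two criteria met; inactive = neither criterion met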;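 note: higher luciferase means less miR-122 activity so hits act as miR-122 inhibitors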
# EWS-Fli block – EWS/Fli-driven NR0B1 reporter inhibitors, primary screen, A673 cells, NR0B1 luciferase, luminescence, MLPCN library. viability-normalised. inhibition, % at 12.6 µM. hit rate 0.67% among 350,000;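 active = mean inhibition of at least 50% after viability correction, with every replicate also passing that limit; inconclusive = mean reaches 50% but only one of two replicates passes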;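 note: firefly luciferase signal divided by Alamar Blue viability fluorescence both relative to DMSO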
# DNA binder FP – DNA binders by acridine orange displacement, dose response, counter-screen for EWS/Fli inhibitor project, biochemical, fluorescence polarization, cherry-pick; shares compounds with EWS-Fli block; salmon sperm DNA acridine orange fluorescence polarization; AC35, µM (highest dose often 68 µM), for inactives: at the top dose activity change, negative = DNA binding; hit rate 2% among 640;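 active = fitted curve reaches a 35% signal fall AC35 below twice the sample's top valid tested dose, actives reach about 48 µM in these data; inactive = the rest, including activity in the rising direction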;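 note: lower polarization ratio signals compound binding to DNA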
# Numbers without * were called inactive; i = inactive; ? = inconclusive; . = not tested or not shown; ! = a repeat was not active; [ ] = dose if it differs, or a comment.
SMILES,INS-1E GSIS act,PAX8 reporter,HIV Env fusion,C2C12 statin,miR-122 sensor,EWS-Fli block,DNA binder FP
Cc1ccc(S(=O)(=O)N2CC[C@@H]3[C@@H](CO)Nc4ccc(-c5ccc(C#N)cc5)cc4[C@@H]32)cc1,-7,13,.,-2,17[16.7 µM],10,.
O=C(NCC1CCCCC1)[C@H]1[C@H](CO)[C@H]2Cn3c(ccc(C4=CCCC4)c3=O)[C@@H]1N2C(=O)CC1CC1,-11,-6,.,-1,-4[16.7 µM],8,.
C[C@H](CO)N1C[C@H](C)[C@H](CN(C)Cc2ccc(C(=O)Nc3ccccc3N)cc2)Oc2ccc(NC(=O)C3CC3)cc2CC1=O,4,5,-218[16.7 µM],8,165*[16.7 µM],64*,-16%
O=C(c1ccc(F)cc1)N1C[C@H]2[C@@H](c3ccccc31)[C@H](CO)N2C(=O)c1ccc(F)cc1,4,-14,.,-6,-12[16.7 µM],5,.
COc1cccc(-c2cc(NC=O)c3ncc(-c4ccc(C(C)=O)cc4)n3c2)c1,37,59,-177,-47,-2,52*,-3%
CN(C)CCCN(C(=O)c1ccco1)c1nc2c(F)cc(F)cc2s1,6,0,8,-3,-3,2,.
CC(=O)Nc1nc(-c2ccccc2)nc(-c2ccccc2OC(C)=O)n1,14,.,.,12,13,9,.
Cc1ccc(/C=N\Nc2cn[nH]c(=O)c2Cl)cc1,17,.,-24,49,2,.,.
COc1cc(-c2cnc3c(NC=O)cc(-c4cccc(NC(C)=O)c4)cn23)cc(OC)c1OC,.,105*,-71,-65,20,62*,-10%
COC(=O)C[C@@H]1CC[C@@H]2[C@H](COc3ccc(NC(=O)Nc4ccc(C#N)cc4)cc3C(=O)N2C)O1,0,-15,-20[16.7 µM],-10,-1[16.7 µM],53*,-2%
C[C@@H]1CN([C@H](C)CO)C(=O)c2cccc(NC(=O)Nc3ccccc3)c2O[C@@H]1CN(C)Cc1ccc2c(c1)OCO2,4,1,.,-12,7[16.7 µM],-7,.
COc1ccccc1-c1cn(CC[C@@H]2CC[C@H](NC(=O)C3CC3)[C@@H](CO)O2)nn1,12,8,-4[16.7 µM],5,.,-6,.
Cc1cc(C(=O)Nc2cccc3c2O[C@H](CN(C)C(=O)Nc2cccc4ccccc24)[C@H](C)CN([C@H](C)CO)C3=O)n(C)n1,10,-1,-2[16.7 µM],19,-2[16.7 µM],-1,.
CCOC(=O)Cn1c(COc2ccccc2OC)[n+](C)c2ccccc21,.,-29,-11,4,-4,2,.
COc1ccc(NC(=O)Nc2ccc3c(c2)CC(=O)N([C@@H](C)CO)C[C@@H](C)[C@@H](CN(C)S(=O)(=O)c2cn(C)cn2)O3)cc1,-7,-1,0[16.7 µM],19,-1[16.7 µM],1,.
O=C(CN1C(=O)C(=O)c2ccccc21)c1ccc(Cl)cc1,-8,14,-9,-4,-5,60*,-8%
COc1ccc(NC(=O)CNC(=O)c2cccs2)cc1Cl,49,-36,-4,-37,-6,-27,.
O=C(NC(c1ccc(F)cc1)c1ccc2ccccc2n1)C1CCN(Cc2cccc(C(F)(F)F)c2)CC1 (stereo not drawn),.,54,75*,-2,-19,58*,4%
O=C(O)c1ccccc1C(=O)Nc1ccc(Oc2cccc3ccccc23)cc1,5,26,45,.,.,86*,-9%
C[C@H](O)C#Cc1ccc2c(c1)O[C@@H](CN(C)Cc1ccc(-c3ccccc3)cc1)[C@H](C)CN([C@@H](C)CO)S2(=O)=O,-17,87*,13,-47,-3,67*!,-9%
CCOC(=O)c1c(NC(=O)c2ccco2)sc2c1CCCC2,.,10,-43,5,4,.,.
C[C@@H]1CN([C@@H](C)CO)S(=O)(=O)c2ccc(C#Cc3ccncc3)cc2O[C@H]1CN(C)C(=O)C1CCCCC1,-14,?,-1[16.7 µM],-39,19[16.7 µM],13,.
Cc1cc(C(=O)Nc2cccc3c2O[C@@H](CN(C)C(=O)Nc2c(C)noc2C)[C@H](C)CN([C@H](C)CO)C3=O)n(C)n1,-3,.,.,38,-3[16.7 µM],-8,.
O=c1[nH]c(/C=C2\C=Nc3ccccc32)c(O)n1Cc1ccccc1F,-10,55,22,4,-8,63*,8%
CC[C@@]12C(=O)N(c3cccc(F)c3)C(=O)N1[C@H](c1ccc(OC)cc1)[C@@H]1C(=O)N(C(C)(C)C)C(=O)[C@@H]12,4,-23,-25,10,.,-4,.
SMILES,INS-1E GSIS act,PAX8 reporter,HIV Env fusion,C2C12 statin,miR-122 sensor,EWS-Fli block,DNA binder FP
C[C@@H](NC(=O)C[C@H]1CC[C@@H](NC(=O)c2cccnc2)[C@H](CO)O1)c1ccccc1,0,7,-4[16.7 µM],2,-3[16.7 µM],-3,.
Cc1noc(C)c1NC(=O)Nc1ccc2c(c1)C(=O)N([C@@H](C)CO)C[C@H](C)[C@@H](CN(C)CC1CC1)OCCCC[C@H](C)O2,-5,-38,12[16.7 µM],.,0[16.7 µM],.,.
COc1ccc(CN(C)C[C@H]2Oc3ccc(NC(=O)CCCCCC(=O)Nc4ccccc4N)cc3CC(=O)N([C@H](C)CO)C[C@H]2C)cc1,4,.,8[16.7 µM],44,0[16.7 µM],56*,-4%[56 µM]
Cc1ccc(NC(=O)COC(=O)c2ccc3c(c2)OCO3)cc1S(=O)(=O)N1CCCCC1,-1,3,10,.,.,72*,-5%
C[C@H]1CN([C@@H](C)CO)S(=O)(=O)c2ccc(C#Cc3ccncc3)cc2O[C@@H]1CN(C)S(=O)(=O)c1ccccc1,-43,.,-11[16.7 µM],-36,?,53*,-5%
CCNC(=O)C[C@H]1CC[C@H]2[C@@H](COC[C@@H](O)CN2C(=O)Nc2ccc3c(c2)OCO3)O1,18,-70,.,-13,4[16.7 µM],-80,.
COc1cc(/C=N/NS(=O)(=O)c2ccc3ccccc3c2)ccc1OCc1ccc(C(=O)O)cc1,-2,84*,50,5,-3,69*,10%
COc1ccc(Cl)cc1S(=O)(=O)Nc1ccc2c(c1)n(C)c(=O)n2C,1,15,-7,-10,.,54*,-16%
Cc1noc(C)c1NC(=O)Nc1ccc2c(c1)CC(=O)N([C@H](C)CO)C[C@@H](C)[C@@H](CN(C)Cc1ccc(Cl)c(Cl)c1)O2,-10,8,.,?,4[16.7 µM],61*,0%
C[C@@H]1CN([C@@H](C)CO)C(=O)c2cc(NS(C)(=O)=O)ccc2O[C@@H]1CN(C)C(=O)Nc1cccc2ccccc12,4,-4,1[16.7 µM],4,-5[16.7 µM],.,.

# High-throughput results from PubChem BioAssay.
